# Screening results: PubChem, National Center for Advancing Translational Sciences (NCATS)
# AmpC inh no detg – AmpC beta-lactamase inhibition without detergent. P00811. AmpC nitrocefin hydrolysis, absorbance 480 nm, 0.0001% Triton. Potency, µM (titrated, usually from 57.1 µM), most hits filed as inhibitors. hit rate 0.52% among 330,000. AID 485341; also: nearly all actives have a fitted effect of over 20% in size
# Target sequence (P00811 whole entry, looked up): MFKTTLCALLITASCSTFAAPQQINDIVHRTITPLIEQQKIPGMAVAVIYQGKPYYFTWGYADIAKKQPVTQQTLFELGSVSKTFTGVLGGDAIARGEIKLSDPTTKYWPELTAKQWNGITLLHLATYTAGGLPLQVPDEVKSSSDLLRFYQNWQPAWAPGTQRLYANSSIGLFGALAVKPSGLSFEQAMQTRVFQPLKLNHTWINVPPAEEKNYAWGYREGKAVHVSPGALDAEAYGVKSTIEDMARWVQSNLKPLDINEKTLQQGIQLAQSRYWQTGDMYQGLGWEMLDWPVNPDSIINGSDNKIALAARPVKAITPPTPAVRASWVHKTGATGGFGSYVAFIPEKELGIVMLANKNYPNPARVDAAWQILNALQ
#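 20 mM phosphate pH 7.0 + 0.01% (detergent screen) or 0.0001% Triton X-100; 5.3 nM AmpC reagent; cpd preinc 15 min RT; nitrocefin (800 uM stock) to start; A480 q20 s × 4 min; Activity was normalised to no-enzyme and no-compound control wells.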
# Sm TGR inh – S. mansoni TGR enzyme inhibition; hit rate 3% among 360,000; AID 485364; Q962Y6; purified TGR, DTNB reduction, TNB absorbance 405 nm; Potency, µM (highest dose often 114 µM), actives largely listed as inhibitors; also: nearly all actives have a fitted effect of over 60% in size
#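 Kinetic colorimetric format: TGR-catalysed, NADPH-driven DTNB reduction monitored via TNB absorbance. Enzyme dispensed at 20 nM; compound exposure 15 min at room temperature before reaction start.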
# Pf growth 96h – inhibits malaria parasite growth, 96 h. P. falciparum luciferase reporter growth, 96 h. Potency, µM (top dose mostly 28.7 µM), usual class: inhibitors. hit rate 6.9% among 320,000
#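 P. falciparum expressing integrated firefly luciferase grown in erythrocytes (2% hematocrit, 0.05% parasitemia final) with compounds for 96 hours at 37 C, 5% CO2. Growth inhibition read as loss of luminescence after adding luciferase detection reagent.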
# SARS PLpro yeast – blocks SARS-CoV papain-like protease in a yeast assay | S. cerevisiae expressing SARS-CoV PLpro, growth rescue | Potency, µM (highest dose often 32.9 µM), most hits filed as activators | hit rate 0.19% among 330,000; calls by dose curve; also: nearly all actives have a fitted effect of over 55% in size
# AmpC inh detg – inhibitors of E. coli AmpC beta-lactamase with detergent; AmpC hydrolysis of nitrocefin, absorbance 480 nm, 0.01% Triton; Potency, µM (series often up to 114 µM), actives largely listed as inhibitors; hit rate 0.041% among 370,000; AID 485294; also: nearly all actives have a fitted effect of over 25% in size
#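 AmpC (5.3 nM in the dispensed reagent) in 20 mM phosphate pH 7.0 with 0.01% (detergent screen) or 0.0001% Triton X-100 was preincubated with compounds for 15 min at room temperature. Nitrocefin was then added from an 800 uM solution, and hydrolysis was followed at 480 nm.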
# Pf growth 48h – P. falciparum growth inhibition at 48 hours (one generation); Potency, µM (series often up to 28.7 µM), actives largely listed as inhibitors; hit rate 5.9% among 310,000; P. falciparum luciferase growth in erythrocytes, 48 h
#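 Parasite viability was followed by luminescence of a genomically integrated firefly luciferase. Cultures held 0.1% parasitemia at 2% hematocrit (final), incubated under 5% CO2 at 37 C.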
# Numbers stand for hits; i = inactive; ? = inconclusive; nt = no result given; [ ] = remark or other dose. Rows were chosen to be rich in hits. Some 12% of all compounds tested hit in one or more screens of this group. Unless noted, calls follow the shape of the dose curve; as a rule, active = well fitted curve in the direction sought with a large enough effect; inconclusive = small, poorly fitted or top-dose-only effect, or another doubt; inactive = no such curve, though single readings can be large; an effect the other way counts as inactive or inconclusive.
SMILES,AmpC inh no detg,Sm TGR inh,Pf growth 96h,SARS PLpro yeast,AmpC inh detg,Pf growth 48h
Cn1c(SCCCC(=O)c2ccccc2)nnc1-c1ccncc1,i,i,i,i,i,i
CCc1nc(N)c(C#N)c(-c2ccccc2OC)c1C,i,i,i,i,i,i
O=c1[nH]c2ccccc2n1CCCSCCCn1c(=O)[nH]c2ccccc21,i,i,9.3µM,i,?,?
CC(C)OC(=O)c1ccc(NC(=O)c2cccc(-n3cnnn3)c2)cc1,i,i,?,i,i,12µM
O=c1c2c3c(sc2nc(NCCOCCO)n1Cc1ccco1)CCCCC3,i,i,?,i,i,?
Cc1cc(C)nc(SCCn2c(N3CCOCC3)nc3c2c(=O)[nH]c(=O)n3C)n1,i,i,?,i,i,i
CC1CC(C)(C)NC(C)c2ccccc21 (stereo not given),i,?,i,i,i,i
CCC(C)C(NC(=O)c1ccccc1NC(=O)c1ccco1)C(=O)NNC(=O)c1ccc(OC)cc1 (stereo not given),i,i,8.3µM,i,i,9.3µM
COc1ccc(-n2c(=O)c3sc4ccccc4c3n(Cc3ccccc3)c2=O)cc1,nt,i,nt,nt,i,nt
CC1CCCN(C(=O)COC(=O)Cn2cnc3ccccc32)C1 (stereo not given),i,nt,nt,i,nt,nt
CCN(CC)c1ccc(CN(C(=O)Cc2coc3ccc(C)cc23)C2CCS(=O)(=O)C2)cc1 (stereo not given),nt,i,nt,nt,i,nt
O=C(CSc1ncccc1C(=O)Oc1ccccc1Cl)Nc1ccccc1Cl,nt,i,nt,nt,i,nt
COc1ccc(CN(CCN(C)C)c2ccccn2)cc1,i,i,i,i,?,?
O=C(CSc1nnc(C2COc3ccccc3O2)o1)Nc1nccs1 (stereo not given),i,i,1.31µM,i,i,i
COc1ccc(-c2cc(C)no2)cc1S(=O)(=O)N1CCOc2ccc(Cl)cc21,i,i,10µM,i,i,?
Cc1ccc2c(c1)c1c(n2CC(O)Cn2c(C)nc3ccccc32)/C(=N\O)CCC1 (stereo not given),i,i,?,i,i,12µM
CN(C)c1ccc(-c2cc(O)c3ncccc3c2)cc1,i,i,5.2µM,i,?,3.7µM
Cc1ccc(S(=O)(=O)N2CCCN(S(=O)(=O)c3ccc4ccccc4c3)CC2)cc1,i,i,10.4µM,i,i,?
CN(C)S(=O)(=O)c1cccc(NC(=O)CSc2nc3ccccc3n2-c2ccccc2)c1,i,i,?,i,i,?
Cc1ccc(CSc2nnc(-c3cccc(S(=O)(=O)N4CCOCC4)c3)n2C2CCCC2)cc1,i,i,8.3µM,i,i,9.3µM
CC(C)c1ccc(Nc2nc(NCc3ccco3)nc(N3CCOCC3)n2)cc1,i,i,i,i,i,13µM
CCOc1ccccc1N1C(=O)CC(Nc2ccc(N3CCOCC3)cc2)C1=O (stereo not given),i,18µM,i,i,i,?
COc1cc(O)c(C(CC(=O)N2CCCC2)c2cc(OC)c(OC)c(OC)c2)c(OC)c1 (stereo not given),i,i,i,i,i,?
O=C(Nc1ccc(Cl)cc1)[C@@H]1[C@@H]2C(=O)N(c3cccc(F)c3)C(=O)[C@@H]2[C@H]2C=CC=NN21,i,22µM,i,i,i,i
COCCCNC(=O)c1cc(Sc2ccc(F)cc2)nc2ccccc12,i,i,?,i,i,i
NS(=O)(=O)c1ccc(S(=O)(=O)N(CCc2ccccc2)Cc2ccccn2)cc1,i,i,?,3.55µM,i,i
O=C(NCCCN1CCCC1=O)c1ccc2c(c1)NC(=O)C(N1CCOCC1)S2 (stereo not given),i,i,0.93µM,i,i,i
CC(=O)c1ccc(NC(=O)c2ncn(-c3ccccc3)n2)cc1,nt,i,nt,nt,i,nt
COc1ccc(OC)c(CCNC(=O)c2cc3c(=O)n(C)c4ccccc4c3n2C)c1,nt,i,nt,nt,i,nt
